Sampled rows, rich in hits. Any-hit rate of the full collection: about 15%.
Pf growth 48h: P. falciparum growth inhibition at 48 hours (one generation) | 5.9% of 310,000 active | Potency, µM (highest dose often 28.7 µM), usual class: inhibitors | P. falciparum luciferase growth in erythrocytes, 48 h | AID 504832
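Luciferase-expressing P. falciparum in infected erythrocytes (2% hematocrit, 0.1% parasitemia final) in RPMI 1640/0.5% Albumax were exposed to compound for 48 hours at 37 C, 5% CO2; growth read as luminescence.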
HCMV inh: inhibitors of human cytomegalovirus. AID 1259415. 4.5% of 410,000 active. HFF cells, HCMV-luciferase reporter, 72 h; active compounds read low. activity change, negative = inhibition, % at 57.5 µM; in the data active = activity change below about -60%; inconclusive = no clear call, values can overlap the other calls; inactive = above about -39%
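Luciferase read-out from HCMV-luciferase-infected HFFs (MOI 1 PFU/cell) 72 h post infection at 37C; compounds added after 16 h cell attachment; activity normalized between buffer-only basal and Salinomycin (10uM) inhibitor controls.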
HCV inh: HCV inhibition. Huh7.5.1 HCVcc-Cre infection, luciferase reporter, 44 h. Potency, µM (series often up to 41.8 µM), actives largely listed as inhibitors. 3.4% of 340,000 active
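Antiviral activity was scored by luciferase reporter output from cells infected with HCVcc-Cre (~0.5 moi) in presence of compound, 44 h infection period, cells seeded 1,000/well 4 h prior.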
Pf growth 96h: P. falciparum growth inhibition at 96 hours; P. falciparum luciferase reporter growth, 96 h; Potency, µM (series often up to 28.7 µM), actives largely listed as inhibitors; 6.9% of 320,000 active
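Plates of compound plus infected erythrocytes (2% hematocrit, 0.05% parasitemia final) incubate 96 hours, 37 C, 5% CO2. Detection reagent added; reduced luminescence from the parasites' luciferase reporter flags inhibition.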
SARS PLP yeast: blocks SARS-CoV papain-like protease in a yeast assay. S. cerevisiae expressing SARS-CoV PLpro, growth rescue. Potency, µM (titrated, usually from 32.9 µM), hits mostly activators. 0.19% of 330,000 active; calls by dose curve; note: nearly all actives have a fitted effect of over 55% in size
Sm TGR block: S. mansoni TGR enzyme inhibition; 3% of 360,000 active; AID 485364; Potency, µM (titrated, usually from 114 µM), most hits filed as inhibitors; purified TGR, DTNB reduction, TNB absorbance 405 nm; note: nearly all actives have a fitted effect of over 60% in size
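Kinetic colorimetric format: TGR-catalysed, NADPH-driven DTNB reduction monitored via TNB absorbance. Enzyme dispensed at 20 nM; compound exposure 15 min at room temperature before reaction start.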
Of the large screens only hits and unclear results are named; the others gave an inactive call. Unless noted, calls come from the whole dose curve; as a rule, active = well fitted curve in the direction sought with a large enough effect; inconclusive = small, poorly fitted or top-dose-only effect, or another doubt; inactive = no such curve, though single readings can be large; an effect the other way counts as inactive or inconclusive.

COC(=O)c1nonc1NCn1nnc2ccccc21	Pf growth 96h inconclusive, Sm TGR block inconclusive
CCCc1ccc(NC(C)C(=O)Nc2ccc(S(=O)(=O)N3CCOCC3)cc2)cc1 (configuration not stated)	Pf growth 48h inconclusive, HCV inh inconclusive, Pf growth 96h 5.22µM
CCCCC[n+]1ccn(C2=C([O-])c3ccccc3C(=O)/C2=N\S(=O)(=O)c2ccccc2)c1	Pf growth 48h 2.94µM, HCMV inh -77.1, HCV inh inconclusive, Pf growth 96h 5.86µM
O=C(c1ccc(F)cc1)C1CCN(C(=O)Nc2ccccc2Cl)CC1	Pf growth 96h 2.9µM
Cn1cccc1/C=C1/SC(=S)N(CC(=O)O)C1=O	none
Cc1ccc(S(=O)(=O)CC(C)(O)C(=O)Nc2cccc(C(F)(F)F)c2)cc1 (configuration not stated)	none
COCc1cccc(-c2csc(C(O)c3ccccc3)n2)c1 (configuration not stated)	none (no result: Pf growth 48h, HCV inh, Pf growth 96h, SARS PLP yeast, Sm TGR block)
CCOP(=O)(OCC)c1nc(-c2ccc(Br)cc2)oc1N1CCCCC1	Pf growth 48h 10µM, HCMV inh inconclusive, HCV inh inconclusive
O=CNc1c(Cl)cc2c(c1Cl)Cc1cc([N+](=O)[O-])ccc1-2	HCV inh inconclusive (no result: Pf growth 48h, Pf growth 96h, SARS PLP yeast, Sm TGR block)
O=C(CSc1nnc(COc2ccc(Cl)cc2)o1)NC1CCCCC1	none
CCc1ccc(CN2CCC(C(=O)Nc3ccc(Oc4ccccc4)nc3)CC2)o1	Pf growth 48h inconclusive, HCMV inh -71.6, HCV inh 11.2µM
COc1ccc(OC)c(NC(=O)COc2coc(CN3CCc4ccccc43)cc2=O)c1	Pf growth 48h 10µM, HCV inh inconclusive, Pf growth 96h inconclusive
Cc1c(C(=O)NCCc2ccccc2)oc2ccc(S(=O)(=O)N3CCC4(CC3)OCCO4)cc12	Pf growth 48h inconclusive, HCV inh 11.2µM, Pf growth 96h inconclusive
CC(C)N(C(=O)[C@H]1C[C@H](CC(=O)NCCC2=CCCCC2)C(=O)N2CCc3c([nH]c4ccc(Cl)cc34)[C@]12C)C(C)C	HCMV inh -91 (no result: Pf growth 48h, Pf growth 96h, Sm TGR block)
CC[C@@H]1C/C=C\Cc2ccccc2[C@@H](C(=O)C[C@H](O)CC(C)=O)OC1=O	none (no result: Pf growth 48h, Pf growth 96h, Sm TGR block)
CCc1ccc(NC(=O)C2(c3ccccc3)CC2(Cl)Cl)cc1 (configuration not stated)	Pf growth 48h inconclusive, HCMV inh inconclusive, HCV inh inconclusive, Pf growth 96h 3.3µM
Cc1cccc(OCc2nnc(SCC(=O)Nc3cccc(C(=O)N4CCOCC4)c3)n2C)c1	HCV inh inconclusive, Pf growth 96h inconclusive
CCN(CC)S(=O)(=O)c1ccc2oc(C(=O)NCc3ccc(C)cc3)c(C)c2c1	Pf growth 48h 9.3µM, HCV inh inconclusive (no result: Pf growth 96h)
O=C(NCc1cccnc1)C1CCC(c2ccc(Cl)cc2)CC1 (configuration not stated)	Pf growth 48h inconclusive, HCMV inh inconclusive, HCV inh 7.9µM, Pf growth 96h inconclusive
COc1ccc(CCN(C)Cc2cccc3ccccc23)cc1OC	Pf growth 48h inconclusive
COc1ccccc1-c1nn2c(C3COc4ccccc4O3)nnc2s1 (configuration not stated)	Pf growth 96h 3.7µM
COc1ccc(-n2nc(C(=O)NCC(=O)N3CCN(c4ccccc4OC)CC3)c3ccccc3c2=O)cc1OC	Pf growth 48h 1.7µM, Pf growth 96h inconclusive
C#CCOCCOCCOCCNc1nc(N2CCN(C(=O)[C@H](CCC(=O)O)n3cc([C@@H](N)[C@H](C)CC)nn3)CC2)nc(N2CCN(C(=O)[C@H](CCC(=O)O)n3cc([C@@H](N)CC(N)=O)nn3)CC2)n1	none (no result: Pf growth 48h, Pf growth 96h, Sm TGR block)
Cc1c(C(=O)N2CCN(S(=O)(=O)c3ccccc3F)CC2)oc2c(Cl)cccc12	Pf growth 48h 10µM, HCV inh inconclusive, Pf growth 96h 12µM
CCOC(=O)C1C(=O)Nc2nc3ccccc3n2C1C(C)C (configuration not stated)	none
O=C(CCC1CCCN(C(=O)CCCc2ccccc2)C1)N1CCN(c2ccccn2)CC1 (configuration not stated)	Pf growth 48h inconclusive, HCV inh inconclusive, Pf growth 96h inconclusive
Cc1oc(=O)oc1CN1CCN(c2cc3c(cc2F)c(=O)c(C(=O)O)c2n3C(C)S2)CC1 (configuration not stated)	Pf growth 48h 2.39µM, Pf growth 96h 1.69µM (no result: HCMV inh, HCV inh, SARS PLP yeast, Sm TGR block)

Assay outcomes as filed in PubChem.
